High-throughput results: PubChem, National Center for Advancing Translational Sciences (NCATS)
Only some compounds are listed: those with a hit (about 7.5% of all), similar ones and a draw of the others.
FMDV inh = blocks foot and mouth disease virus; Potency, µM (top dose mostly 57.9 µM), inactives show at the top dose activity change, negative = inhibition, usual class: inhibitors; FMDV antiviral cell-based qHTS; actives 1.2% (n = 410,000); AID 1159524; calls by dose curve; tested in HEK293T cells; further: read-out not given here; potency means the concentration at half of the fitted maximal effect; nearly all actives have a fitted effect of over 45% in size
Giardia FBPA inh = blocks Giardia fructose-bisphosphate aldolase activity; Potency, µM (top dose mostly 59.6 µM), without a hit: at the highest dose activity, negative = inhibition, most hits filed as inhibitors; purified Giardia FBPA; actives 0.71% (n = 290,000); further: potency means the concentration at half of the fitted maximal effect; nearly all actives have a fitted effect of over 55% in size
Target sequence (A8B2U2 whole entry, looked up): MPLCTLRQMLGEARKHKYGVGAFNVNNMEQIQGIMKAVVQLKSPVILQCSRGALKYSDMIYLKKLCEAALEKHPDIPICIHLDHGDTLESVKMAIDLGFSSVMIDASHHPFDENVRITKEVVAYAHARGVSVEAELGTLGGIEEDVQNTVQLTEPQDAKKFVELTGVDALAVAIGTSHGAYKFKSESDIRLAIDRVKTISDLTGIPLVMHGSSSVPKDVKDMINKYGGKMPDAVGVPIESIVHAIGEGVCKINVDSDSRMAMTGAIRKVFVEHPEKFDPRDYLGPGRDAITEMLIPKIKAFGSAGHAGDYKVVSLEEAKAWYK
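Giardia FBPA (40 nM reagent) was preincubated 10 min at RT with compound (up to 57.5 uM final), then substrate plus GAPDH/TPI/NAD/arsenate coupling system with diaphorase/resazurin was added; resorufin fluorescence (525/598 nm) was read after 20 min.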
VACV mCherry inh = vaccinia inhibition (mCherry reporter) | actives 0.63% (n = 310,000) | AID 720579 | Potency, µM (titrated, usually from 36.5 µM), for the others: at the top dose activity change, negative = inhibition, actives largely listed as inhibitors | Vaccinia virus mCherry reporter infection, fluorescence; calls by dose curve; tested in A549 cells; further: potency means the concentration at half of the fitted maximal effect; nearly all actives have a fitted effect of over 35% in size
HCMV antiviral = inhibitors of human cytomegalovirus. actives 4.5% (n = 410,000). HFF cells, HCMV-luciferase reporter, 72 h; stronger effect = lower value. activity change, negative = inhibition, % at 57.5 µM. AID 1259415; in the data active means activity change below about -60%; inconclusive means no clear call, values can overlap the other calls; inactive means above about -39%
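Two compound doses tested in HFFs infected with HCMV-luciferase, MOI 1 PFU/cell, 72 h at 37C. Lysate luminescence read with OneGlo; data normalized against buffer-only and 10uM Salinomycin inhibitor controls.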
Vaccinia Venus = inhibitors of vaccinia virus (Venus reporter). Vaccinia virus Venus reporter expression, fluorescence. Potency, µM (series often up to 36.5 µM), for the others: at the top dose activity change, negative = inhibition, most hits filed as inhibitors. actives 0.46% (n = 330,000). AID 720580; calls by dose curve; tested in A549 cells; further: potency means the concentration at half of the fitted maximal effect; nearly all actives have a fitted effect of over 30% in size
HCV inhibitor = blocks hepatitis C virus | Huh7.5.1 HCVcc-Cre infection, luciferase reporter, 44 h | Potency, µM (series often up to 41.8 µM), inactives show at the top dose activity change, negative = inhibition, actives largely listed as inhibitors | actives 3.4% (n = 340,000) | AID 651820; further: potency means the concentration at half of the fitted maximal effect
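HCVcc-Cre virus at an moi near 0.5 was added right after compound to cells cultured 4 h from seeding (1,000 cells/well). Luciferase activity was determined 44 h later, 15 min after substrate addition at RT.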
Active calls of the source: *; i = inactive; ? = inconclusive; . = not tested or not shown; ! = not active in a repeat; [ ] = dose if it differs, or a comment. Unless noted, the call rests on the fitted dose curve; in most records, active means well fitted curve in the direction sought with a large enough effect; inconclusive means small, poorly fitted or top-dose-only effect, or another doubt; inactive means no such curve, though single readings can be large; an effect the other way counts as inactive or inconclusive. On the % scale 0 is the no-effect control and ±100 the full control effect.

SMILES | FMDV inh | Giardia FBPA inh | VACV mCherry inh | HCMV antiviral | Vaccinia Venus | HCV inhibitor
CCOC(=O)c1cc(-c2ccc(F)cc2)n(CCC(=O)NC2CCC(C)CC2)c1C (stereo not drawn) | -16% | . | -10% | 0 | -11% | .
Cc1cccc(Cn2c(SCc3ccc(C(=O)NCCc4ccccc4)cc3)nc3cccnc32)c1 | -3% | . | ? | 3 | ? | .
COc1ccc(C(=O)CC(=O)C(=O)Nc2ccc(C)cc2Cl)cc1 | -17% | -22% | i | 2 | -5% | 10µM*
O=C1C2=CC[C@H]3C(=O)N(c4cccc(Oc5ccccc5)c4)C(=O)[C@@H]3[C@@H]2[C@H](O)[C@@H]2O[C@H]12 | . | 0%[12.9 µM] | . | . | . | .
CC(O)C1C=CC=CC(=O)OC2CC3OC4C5OC5(C)CCC4(COC(=O)C4OC4(C)C(O)CO1)C2(C)C31CO1 (stereo not drawn) | . | . | . | -96* | . | .
COc1ccc(C(=O)C2CCCN(Cc3cnc(C)s3)C2)cc1OC (stereo not drawn) | -8% | 1% | -13% | ? | -11% | -3%
COCCCN=C1NN=C(c2cc(C)n(Cc3ccco3)c2C)CS1 | 4% | -6% | . | 19 | . | -3%
COC(=O)c1ccc(Nc2cc(C)nc3ccc(C)cc23)cc1 | 0% | 0% | -14% | 3 | ? | 10µM*
Fc1ccc(C[n+]2c(-c3ccccc3)cc(-c3ccccc3)cc2-c2ccccc2)cc1 | 0% | . | i | -84* | ? | 10µM*
CN1/C(=C/C=C/c2n(C)c3cc([N+](=O)[O-])c([N+](=O)[O-])cc3[n+]2C)C(C)(C)c2ccccc21 | ? | . | -23% | -67* | 51% | .
COc1ccc(OC)c2sc(NC(=O)C(C)C)nc12 | -9% | -24% | -27% | -6 | 0% | 7.9µM*
CC(=O)N1c2c(cc(Br)cc2S(=O)(=O)Nc2ccc(OC(F)(F)F)cc2)CC1C (stereo not drawn) | 25% | . | -3% | -82* | -13% | .
CN(CC(=O)NC(=O)NCc1ccccc1)Cc1cccc(Cl)c1Cl | 9% | 0% | 14µM* | -9 | ? | -4%
O=C(NCc1ccco1)c1ccc([N+](=O)[O-])o1 | -20% | -16% | -18% | -66* | -16% | -27%
Cc1ccc(-c2nc3ccccc3c(=O)n2-c2cccc(C)n2)cc1 | 5% | -9% | 4% | -85* | -1% | -10%
Cc1ccc(OCCC(=O)OCC(=O)Nc2ccc3c(c2)OCO3)cc1 | 12% | . | ? | -2 | -12% | 1%
Cc1ccc(NC(=O)CCn2cnc3ccccc3c2=O)cc1 | 28% | 1% | -9% | -14 | 0% | -11%
O=C(Nc1cccnc1)c1c(F)cccc1F | 25% | 6% | i | -104* | -12% | -15%
O=C(O)c1ccc(S(=O)(=O)N[C@H](Cc2ccc([N+](=O)[O-])cc2)C(=O)O)cc1 | . | 0% | . | . | . | .
Cc1cc(C)c(C)c(S(=O)(=O)N2CCC(C(=O)Nc3ccncc3)CC2)c1C | ? | . | -10% | 7 | -23% | -22%
CC1CCCN(C(=S)SCC(=O)c2cc(Br)cc(Br)c2O)C1 (stereo not drawn) | -15% | -22% | 50% | 30 | 341% | -15%
OCc1cnc(SCc2cccc(F)c2)n1Cc1ccc(F)cc1 | -10% | . | -14% | -71* | -7% | .
Cc1ccc(CC2SC(=O)NC2=O)cc1Cl (stereo not drawn) | 1% | -10% | . | -26 | . | 8%
CCOC(=O)c1ccc(NC(=O)c2oc3ccc4c(c3c2C)C(=O)CC(C)(CC)O4)cc1 (stereo not drawn) | ? | . | -6% | 7 | -5% | .
COc1ccc(-c2csc(C(O)c3ccc(F)cc3)n2)cn1 (stereo not drawn) | 36% | . | 4% | -3 | -1% | .
SMILES | FMDV inh | Giardia FBPA inh | VACV mCherry inh | HCMV antiviral | Vaccinia Venus | HCV inhibitor
CC(=O)c1c(C)n(C)c2ccc(O)cc12 | -8% | -12% | . | -7 | -3% | -6%
S=C(NCCCc1ccccc1)Nc1ccccc1Cl | 42% | 2% | -17% | -60* | 0% | -15%
COc1ccc(/C=C/c2nc3ccccc3n2Cc2ccccc2OC)cc1 | -27% | -15% | -4% | -98* | -12% | ?
CCOC(=O)N1CCc2c(sc(NCc3cccc(F)c3)c2C(=O)Nc2ccc(OC)cc2OC)C1 | -9% | . | -5%[7.34 µM] | -87* | -2%[7.34 µM] | .
Cc1nc2c(C(=O)NCc3ccc4c(c3)OCO4)cnn2c(C)c1Cc1ccc(F)cc1Cl | -8% | -2% | . | -3 | . | -9%
Cc1nc2ccc(S(=O)(=O)N(C)CC(=O)Nc3ccccc3F)cc2s1 | 13% | 2% | i | 43 | -11% | 7%
Cc1ccccc1/C=C\c1nc2ccccc2c(=O)[nH]1 | 25% | 0% | -17% | 47 | ? | 10µM*
Cc1ccc(-n2c(/C=C/c3ccc4c(c3)OCO4)nc3ccccc3c2=O)cc1 | . | -2% | . | -102* | . | 4%
Cn1c(=O)[nH]c(=O)c2c1nc(N1CCCCC1)n2CCCSc1nc2ccccc2s1 | ? | -1% | -2% | -28 | -28% | 10µM*
COc1cccc(Nc2nc(C)nc3c2oc2ccccc23)c1 | -25% | -14% | i | 32 | -18% | 11µM*
Cc1cccc(N2CCN(CCNC(=O)Nc3ccc(Cl)cc3)CC2)c1C | 0% | . | -10%[7.34 µM] | -99* | -10%[7.34 µM] | .
O=C(NCCc1ccccc1)C1CCC(=O)N1C1CCCC1 (stereo not drawn) | 14% | 9% | i | 36 | -6% | ?
Cc1cc(C2=NNC(=NC3CC3)SC2)c(C)n1Cc1ccco1 | 3.2µM* | -3% | -9% | -98* | -19% | ?
C/C(O)=c1/ccc2cccc3nc(C)nc1c23 | . | -28% | 9% | -79* | 6% | ?
CC(=O)N(C1=C(N2CCOCC2)C(=O)c2ccccc2C1=O)c1ccc(C(=O)O)cc1 | ? | ? | . | -34 | . | 13%
CCC(=O)Nc1nc2c(OC)ccc(C)c2s1 | -13% | -3% | ? | 39 | -17% | ?
CCOc1ccc2nc(N3CCCC(C(=O)Nc4ccc(OC)cc4)C3)sc2c1 (stereo not drawn) | -7% | . | -24% | 48 | -29% | .
C1=C(c2c[nH]c3ccccc23)CCN(Cc2ccccc2)C1 | -11% | 4% | . | -97* | . | ?
CC(=O)Nc1cccc(-c2cc(NC(C)=O)c3ncc(-c4ccc(C(C)=O)cc4)n3c2)c1 | -14% | . | -15% | ? | -17% | .
O=C(Nc1cccnc1)c1ccc(NC(=O)c2ccco2)cc1 | -5% | -5% | -18% | -103* | -4% | 5%
CC1CCCCC1NC(=S)Nc1cccc(S(=O)(=O)N(C)C)c1 (stereo not drawn) | 9% | -12% | -3% | -68* | -1% | 3%
Cc1ccc(C)c2c1[nH]c1ccccc12 | -1% | -11% | ? | 22 | -26% | 7.9µM*
